In the OligoGym collection:

Biological target: CBR1
Experiment: pooled miR-30 sensor sort-seq; sequence = guide strand
Details: shRNA
Also: reference of the scale not given here.

Row | Sequence | sensor-assay potency score (higher = more potent)
1 | TTGTTTTCATCGTCACTTCAGC | -0.315
2 | TAATTCTGTGCACACATCTCGG | -0.638
3 | TCTCTGAAACAAATTGTCCATG | -1.29
4 | TTTTCATCGTCACTTCAGCTTG | -0.702
5 | TTCTGTGCACACATCTCGGGTA | 0.677
6 | TATTAGAGGGAGTAATTCTGTG | -0.602
7 | TTCAGGAGGATCTTGTCCCCTT | -0.643
8 | TCAGTGATGGTCTCACTGCGGA | -1.01
9 | TAAGAGATCATTTTTTTTCTTA | 0.534
10 | ATCGTCGATGTCCAGCTGGTGG | -1.35
11 | TTCAGCTTGAATATGAAAGGGT | 0.264
12 | TATGACATTGTAAATGCCCTTT | -0.242
13 | TTAGTAGTACATTAGTGAGTGC | -0.244
14 | AATTCTGTGCACACATCTCGGG | -0.452
15 | TAGTACATTAGTGAGTGCTAAT | -1.35
16 | TCAATTAGTAGTACATTAGTGA | 0.828
17 | TTCTCTGAAACAAATTGTCCAT | -0.572
18 | TTGAATATGAAAGGGTGTGGGA | 0.163
19 | TTATTAGAGGGAGTAATTCTGT | -0.254
20 | TCTGTGCACACATCTCGGGTAC | -0.133
21 | ATTCTGTGCACACATCTCGGGT | -0.951
22 | TTTGTTTTCATCGTCACTTCAG | 0.571
23 | TCATCGTCACTTCAGCTTGAAT | -1.32
24 | TTACGTAGTCAACTGAGTGCGT | 0.669
